The record followed here is PubChem BioAssay.

Assay [1] relates to Wnt5a (protein binding on small-molecule microarray). Description: small molecules binding Wnt5a protein – biophysical, small-molecule microarray, 635/667 nm fluorescence, primary screen (AID 1142).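 Note: fluorescence read at 667 nm with signal to noise per printed feature.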 The conditions noted are these: 635 nm fluorescence, higher = more signal.
The nature of assay [2]: ATP-based viability of Huh7 replicon cells – cell-based, CellTiter-Glo luminescence, basal, 48 h, cytotoxicity control for HCV replication inhibitor project, primary screen (AID 1143).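 Note: Huh7 hepatoma cells carrying a hepatitis C replication reporter with no stimulus; test concentration not given here.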 The conditions noted are these: higher = more signal, called active from +8 up or from −8 down. Background: Replicon systems follow genome replication, usually without infectious particles.
Assay [3] can be described thus: Pseudomonas biofilm growth suppression – PAO1 strain, BacTiter-Glo luminescence, LB-PBS, primary screen (AID 1144). The conditions noted are these: P. aeruginosa PAO1 biofilm, 12 h, higher = more signal.
A short description of assay [4]: basal CRE-LacZ reporter activity in PC12 – cell-based, unstimulated, primary screen (AID 1145). To be noted: no forskolin, luminescence, 4.5 h, higher = more signal, called active from +8 up or from −8 down.
The nature of assay [5]: forskolin-driven CRE-LacZ activity in PC12 – cell-based, CRE-LacZ reporter, forskolin-stimulated, primary screen (AID 1146).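 Note: PC12 cells with 6xCRE LacZ reporter stimulated by forskolin 10 µM; beta-galactosidase reporter signal reflecting CREB driven transcription.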 The conditions noted are these: luminescence, 4.5 h, higher = more signal, called active from +8 up or from −8 down.
In assay [6] the target is Streptavidin (Streptomyces avidinii) (UniProt P22629). Description: compounds binding control protein streptavidin – biophysical, small-molecule microarray, 635/667 nm fluorescence, artefact control for SMM compound annotation, primary screen (AID 1147).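 Note: signal reflects streptavidin binding to arrayed compounds as a control protein.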 The conditions noted are these: higher = more signal.
Streptavidin (Streptomyces avidinii), sequence (P22629 whole entry, looked up): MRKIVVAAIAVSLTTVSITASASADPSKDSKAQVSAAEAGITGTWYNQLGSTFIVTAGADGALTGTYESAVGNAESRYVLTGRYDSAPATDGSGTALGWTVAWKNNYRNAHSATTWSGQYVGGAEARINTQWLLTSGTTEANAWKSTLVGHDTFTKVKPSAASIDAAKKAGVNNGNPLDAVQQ
Assay [7] is described as follows: probe aInhba binding on compound microarray – biochemical, small-molecule microarray, 635/667 nm fluorescence, primary screen (AID 1148).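 Note: score merges 667nm spot fluorescence with signal-to-noise for antibody binding to printed compounds.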 The conditions noted are these: higher = more signal.
For assay [8], the target named is Torsin-1A (Homo sapiens) (UniProt O14656). Description: TOR1A wild-type binding on microarray – cell lysate, small-molecule microarray, lysate, 635/667 nm, primary screen (AID 1149). To be noted: COS7 hTOR1A-WT lysate, 635 nm fluorescence, higher = more signal.
Torsin-1A (Homo sapiens), sequence (O14656 whole entry, looked up): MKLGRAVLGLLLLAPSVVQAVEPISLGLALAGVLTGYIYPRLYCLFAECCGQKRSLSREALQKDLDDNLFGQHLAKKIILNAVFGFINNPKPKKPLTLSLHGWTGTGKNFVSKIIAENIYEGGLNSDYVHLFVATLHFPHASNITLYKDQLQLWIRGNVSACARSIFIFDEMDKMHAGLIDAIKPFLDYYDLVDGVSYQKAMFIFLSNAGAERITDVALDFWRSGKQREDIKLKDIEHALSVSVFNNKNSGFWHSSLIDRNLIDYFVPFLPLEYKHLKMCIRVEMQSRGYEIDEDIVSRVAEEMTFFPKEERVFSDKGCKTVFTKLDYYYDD
Assay [9] has the same target. Description: torsin A mutant lysate binding on microarrays – cell lysate, small-molecule microarray, COS7 lysate, 635/667 nm fluorescence, primary screen (AID 1150).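 Note: score pools 667 nm emission and signal to noise measuring lysate protein binding.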 To be noted: COS7 hTOR1A mutant lysate, 635 nm fluorescence, higher = more signal.
Assay [10] relates to Sonic hedgehog protein (Shh). Description: Sonic hedgehog microarray binding compounds – biochemical, small-molecule microarray, 635/667 nm fluorescence, primary screen (AID 1151).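 Note: Shh protein binding to compounds spotted on small-molecule microarray slides; score combines spot fluorescence intensity with signal-to-noise across triplicate slides.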 To be noted: 635 nm fluorescence, higher = more signal.

The structures appear in SMILES notation. Activity calls are given as the source filed them. Unless noted, the rule behind the calls is not given here.

With `CCC[C@@H]1C=C(C(=O)O)[C@H](c2ccc(C)cc2)N1S(=O)(=O)c1ccc(C)cc1`, the composite z-score in assay [1] is 0.0266; in assay [6], 0.981; in assay [7] it was -0.0087; in the assay with Torsin-1A (Homo sapiens) [8], 0.837; with Torsin-1A (Homo sapiens) [9] it was 1.38; in assay [10] it was -0.65. The z-score is 0.224 (inactive) in assay [2], -0.0655 (inactive) in [3], -0.527 (inactive) in assay [4] and 0.348 (inactive) in assay [5].
Consider `COc1cccc(C(=O)O[C@H]2CC[C@]3(C)C4=C(CCC3C2(C)C)[C@]2(C)CC[C@H]([C@H](C)CCCC(C)C)[C@@]2(C)CC4)c1` (stereo not given in full), for which the composite z-score in [1] was 0.0406; in assay [6], 0.184; in assay [7], -0.157; in the assay with Torsin-1A (Homo sapiens) [8], 0.637; with Torsin-1A (Homo sapiens) [9], 0.216; in assay [10] it was 0.425. Also, the z-score was -1 (inactive) in assay [2], -1.11 (inactive) in [3], 1.21 (inactive) in [4] and -0.687 (inactive) in [5].
For `O=C(CS)NCCCCCCNC(=O)[C@H]1C[C@H]2C(=O)N3CCC[C@H]3C(=O)N2[C@H]1c1cccc(OCCO)c1`, the composite z-score in assay [1] is 0.35; in [6] it was 0.359; in assay [7], -0.0917; with Torsin-1A (Homo sapiens) [8], 0.536; in the assay with Torsin-1A (Homo sapiens) [9] it was 1.31; in assay [10], 1.52. Also, the z-score in [2] is -0.521 (inactive); in [3] it was -0.357 (inactive); in assay [4], 0.549 (inactive); in assay [5], 0.581 (inactive).
On to `CCCCCN1CC=CC23O[C@@H]4/C=C\CCC(C)OC(=O)C4[C@H]2C(=O)N(CCCCCO)[C@@H]3C1=O` (stereo not given in full), for which the composite z-score in assay [1] was -1.01; in assay [6], -1.33; in assay [7] it was -0.182; in the assay with Torsin-1A (Homo sapiens) [8] it was -0.798; with Torsin-1A (Homo sapiens) [9] it was 0.815; in assay [10], -0.0084. Also, the z-score in [2] is 0.292 (inactive); in assay [3] it was -1.35 (inactive); in assay [4], -0.492 (inactive); in assay [5] it was 0.069 (inactive).
`O=C1C2C=CC(C(O)c3cccs3)N(Nc3ccccc3F)C2C(=O)N1c1ccccc1` (stereo not given): the composite z-score in [1] is 0.13; in assay [6], 0.295; in assay [7], -0.159; in the assay with Torsin-1A (Homo sapiens) [8] it was 0.0473; in the assay with Torsin-1A (Homo sapiens) [9], 0.605; in assay [10], -0.573. For the same molecule, the z-score in assay [2] is -1.1 (inactive); in [3] it was -1.51 (inactive); in assay [4], -0.714 (inactive); in [5] it was -0.198 (inactive).
For the molecule `C=CC[C@@]1(C(=O)O)N=C(c2ccc(OCCCO)cc2)O[C@@H]1c1ccccc1N=[N+]=[N-]`, the composite z-score is 0.0886 in assay [1]; 1.11 in assay [6]; 0.0697 in assay [7]; -0.115 with Torsin-1A (Homo sapiens) [8]; 0.251 in the assay with Torsin-1A (Homo sapiens) [9]; -0.203 in [10]. Besides, the z-score in assay [2] is -1.41 (inactive); in [3] it was 0.651 (inactive); in [4] it was 0.367 (inactive); in assay [5] it was -0.432 (inactive).
